# According to the supplement of paper PMC9254222:
# Whole data set: some 1,100 compounds, median “Renilla luciferase signal (cell health) relative to plate median” near 0.97, cut for the highest 2% near 1.6. The entries come from a sample that favours the highest values as a whole.
# Test system: HEK293T (UBE3A T485A transfected, BAR Wnt reporter)
# Assay: Renilla luciferase signal (cell health) relative to plate median (fold (linear ratio)); higher = higher Renilla signal
# Conditions: 24 h
# Outline: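 HEK293T cells were seeded at 4500 cells/well in white 384-well plates and grown in DMEM with 10% FBS at 37°C and 5% CO2. The cells were transfected using Fugene 6 with a BAR firefly luciferase Wnt reporter, TK-Renilla and an expression plasmid, and four hours later robots added the chemicals at 0.01–100 uM for 24 h before a Dual-Glo luciferase readout. Wnt activity was taken as the firefly/Renilla ratio and cell health as raw Renilla, each median-centred per plate. Values are averages of four biological replicates.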
smiles,measurement,setting,value
Cc1cnc(C2=NC(=O)C(C)(C(C)C)N2)c(C(=O)O)c1 (stereo not drawn) [Imazapic],Renilla luciferase signal,concentration: 0.01 uM,1.11
same,Renilla luciferase signal,concentration: 0.1 uM,1.17
same,Renilla luciferase signal,concentration: 1 uM,1.18
same,Renilla luciferase signal,concentration: 10 uM,1.14
same,Renilla luciferase signal,concentration: 100 uM,1.72
CN(C)C(=S)[S-].CN(C)C(=S)[S-].[Zn+2] [Ziram],Renilla luciferase signal,concentration: 0.1 uM,0.814
same,Renilla luciferase signal,concentration: 1 uM,0.726
same,Renilla luciferase signal,concentration: 10 uM,0.999
same,Renilla luciferase signal,concentration: 100 uM,0.0214
Oc1ccccc1-c1ccccc1 [2-Phenylphenol],Renilla luciferase signal,concentration: 0.01 uM,1.08
same,Renilla luciferase signal,concentration: 0.1 uM,1.08
same,Renilla luciferase signal,concentration: 1 uM,0.948
same,Renilla luciferase signal,concentration: 10 uM,1.01
same,Renilla luciferase signal,concentration: 100 uM,0.987
COc1cc2c(c(OC)c1OC)-c1ccc(OC)c(=O)cc1[C@@H](NC(C)=O)CC2 [Colchicine],Renilla luciferase signal,concentration: 0.1 uM,0.0537
same,Renilla luciferase signal,concentration: 1 uM,0.036
same,Renilla luciferase signal,concentration: 10 uM,0.0452
same,Renilla luciferase signal,concentration: 100 uM,0.0414
O=C(O)c1cc(Oc2ccc(C(F)(F)F)cc2Cl)ccc1[N+](=O)[O-] [Acifluorfen],Renilla luciferase signal,concentration: 0.01 uM,1.17
same,Renilla luciferase signal,concentration: 0.1 uM,1.25
same,Renilla luciferase signal,concentration: 1 uM,0.942
same,Renilla luciferase signal,concentration: 10 uM,1.02
same,Renilla luciferase signal,concentration: 100 uM,1.67
"Clc1cccc(Cl)c1 [1,3-Dichlorobenzene]",Renilla luciferase signal,concentration: 0.1 uM,0.976
same,Renilla luciferase signal,concentration: 1 uM,1.06
same,Renilla luciferase signal,concentration: 10 uM,1.08
same,Renilla luciferase signal,concentration: 100 uM,1.26
CC1C(c2ccc(Cl)cc2)SC(=O)N1C(=O)NC1CCCCC1 (stereo not drawn) [Hexythiazox],Renilla luciferase signal,concentration: 0.01 uM,0.957
same,Renilla luciferase signal,concentration: 0.1 uM,0.999
same,Renilla luciferase signal,concentration: 1 uM,0.929
same,Renilla luciferase signal,concentration: 10 uM,0.977
same,Renilla luciferase signal,concentration: 100 uM,0.244
CSc1nc(NC(C)C)nc(NC(C)C)n1 [Prometryn],Renilla luciferase signal,concentration: 0.01 uM,1.14
same,Renilla luciferase signal,concentration: 0.1 uM,1.03
same,Renilla luciferase signal,concentration: 1 uM,0.973
same,Renilla luciferase signal,concentration: 10 uM,1.01
same,Renilla luciferase signal,concentration: 100 uM,0.989
Nc1cc(Cl)cc(C(=O)O)c1Cl [Chloramben],Renilla luciferase signal,concentration: 0.1 uM,1.02
same,Renilla luciferase signal,concentration: 1 uM,1.02
same,Renilla luciferase signal,concentration: 10 uM,1.18
same,Renilla luciferase signal,concentration: 100 uM,1.64
Cc1ccc(N)cc1 [4-Methylaniline],Renilla luciferase signal,concentration: 0.1 uM,0.71
same,Renilla luciferase signal,concentration: 1 uM,0.873
same,Renilla luciferase signal,concentration: 10 uM,0.684
same,Renilla luciferase signal,concentration: 100 uM,0.856
CCCSP(=O)(OCC)SCCC [Ethoprop],Renilla luciferase signal,concentration: 0.01 uM,1.13
same,Renilla luciferase signal,concentration: 0.1 uM,0.976
same,Renilla luciferase signal,concentration: 1 uM,1.08
same,Renilla luciferase signal,concentration: 10 uM,1.1
same,Renilla luciferase signal,concentration: 100 uM,1.86
CCC(C)(C)c1ccc(O)cc1 [4-(2-Methylbutan-2-yl)phenol],Renilla luciferase signal,concentration: 0.1 uM,0.874
same,Renilla luciferase signal,concentration: 1 uM,0.809
same,Renilla luciferase signal,concentration: 10 uM,0.795
same,Renilla luciferase signal,concentration: 100 uM,0.442
"CCCCCCCCCc1ccc(O)cc1 [4-Nonylphenol, branched]",Renilla luciferase signal,concentration: 0.1 uM,1
same,Renilla luciferase signal,concentration: 1 uM,0.945
same,Renilla luciferase signal,concentration: 10 uM,1.06
same,Renilla luciferase signal,concentration: 100 uM,0.973
CCNc1nc(Cl)nc(NC(C)C)n1 [Atrazine],Renilla luciferase signal,concentration: 0.01 uM,0.72
same,Renilla luciferase signal,concentration: 0.1 uM,0.693
same,Renilla luciferase signal,concentration: 1 uM,0.877
same,Renilla luciferase signal,concentration: 10 uM,0.729
same,Renilla luciferase signal,concentration: 100 uM,1.18
O=C(NC(=O)c1cc(F)c(F)cc1Cl)Nc1cc(F)ccc1N1CCC(C(=O)O)CC1,Renilla luciferase signal,concentration: 0.1 uM,0.8
same,Renilla luciferase signal,concentration: 1 uM,0.813
same,Renilla luciferase signal,concentration: 10 uM,0.797
same,Renilla luciferase signal,concentration: 100 uM,0.641
O=C(O)C(F)(F)C(F)(F)C(F)(F)C(F)(F)C(F)(F)C(F)(F)C(F)(F)C(F)(F)C(F)(F)C(F)(F)F [Perfluoroundecanoic acid],Renilla luciferase signal,concentration: 0.1 uM,0.861
same,Renilla luciferase signal,concentration: 1 uM,0.837
same,Renilla luciferase signal,concentration: 10 uM,0.868
same,Renilla luciferase signal,concentration: 100 uM,0.248
CC(C)(C)C(=O)C(Oc1ccc(Cl)cc1)n1cncn1 (centres undefined) [Triadimefon],Renilla luciferase signal,concentration: 0.01 uM,1.42
same,Renilla luciferase signal,concentration: 0.1 uM,0.867
same,Renilla luciferase signal,concentration: 1 uM,0.961
same,Renilla luciferase signal,concentration: 10 uM,1.05
same,Renilla luciferase signal,concentration: 100 uM,0.777
CSC(C)(C)C=NO [Aldicarb oxime],Renilla luciferase signal,concentration: 0.1 uM,1.13
same,Renilla luciferase signal,concentration: 1 uM,1.06
same,Renilla luciferase signal,concentration: 10 uM,1.24
same,Renilla luciferase signal,concentration: 100 uM,1.09
O=C(N[C@H](c1ccccc1)[C@@H]1CN2CCC1CC2)c1c(Cl)ccc(C(F)(F)F)c1Cl,Renilla luciferase signal,concentration: 0.1 uM,0.771
same,Renilla luciferase signal,concentration: 1 uM,0.687
same,Renilla luciferase signal,concentration: 10 uM,0.344
same,Renilla luciferase signal,concentration: 100 uM,0.143
CN(C)NC(=O)CCC(=O)O [Daminozide],Renilla luciferase signal,concentration: 0.01 uM,0.728
same,Renilla luciferase signal,concentration: 0.1 uM,0.735
same,Renilla luciferase signal,concentration: 1 uM,0.928
same,Renilla luciferase signal,concentration: 10 uM,0.807
same,Renilla luciferase signal,concentration: 100 uM,1.39
